Hit rate of the full screen: of about 39,000 compounds, about 1,500 (3.8%) were called active. The full list was thinned out, with actives kept by preference.

The test system of this test is HSkMC (human skeletal muscle cells). The test is described as follows: cytotoxicity call (relative viability < 0.9). Particulars: 10 µM.
As to `NC(=O)c1nc2c(s1)CCNCC2`, the cytotoxicity call was “inactive”.
For `COc1oc(C(=O)NC2CCCCC2)c(-c2ccc(Cl)cc2)c1S(=O)(=O)c1ccccc1Cl` the value was “inactive”.
For `C[C@@H]1CN([C@H](C)CO)C(=O)Cc2cc(NC(=O)CCCCCC(=O)Nc3ccccc3N)ccc2O[C@@H]1CN(C)Cc1ccc(-c2ccccc2)cc1` the value was “active”; for `C[C@H]1CN([C@@H](C)CO)C(=O)c2cccc(NC(=O)C3CCCCC3)c2O[C@@H]1CN(C)Cc1ccc(Cl)c(Cl)c1`, “inactive”; for `C[C@@H]1CN([C@@H](C)CO)C(=O)c2cccc(NC(=O)C3CC3)c2O[C@@H]1CN(C)Cc1ccc(C(=O)O)cc1`, “inactive”.
In the case of `C[C@@H]1CCCCO[C@@H](CN(C)Cc2ccc(C(=O)Nc3ccccc3N)cc2)[C@@H](C)CN([C@H](C)CO)C(=O)c2cc(NC(=O)Nc3cccc4ccccc34)ccc2O1`, the cytotoxicity call was “inactive”.
Then `C[C@@H]1CN([C@H](C)CO)C(=O)c2cc(NC(=O)Cc3ccccc3)ccc2O[C@@H](C)CCCCO[C@@H]1CN(C)Cc1ccc(Cl)c(Cl)c1`, with “inactive”; and `C[C@@H]1CN([C@@H](C)CO)C(=O)c2ccccc2-c2ccccc2CO[C@@H]1CN(C)C(=O)Nc1ccc(F)cc1`, with “inactive”; and `COc1ccc2c3c([nH]c2c1)[C@@H](CO)N(C[C@]13CCN(CC1)Cc1ccccc1F)S(=O)(=O)c1cn(cn1)C`, with “inactive”.
Then `COc1ccc(S(=O)(=O)N(C)C[C@H]2Oc3ccc(NC(=O)C4CC4)cc3CC(=O)N([C@H](C)CO)C[C@H]2C)cc1`, with “inactive”.
For `COc1c(C)cnc2c1c(=O)n(CC(N)=O)c(=O)n2C` the value was “inactive”; for `C[C@@H]1CN([C@@H](C)CO)C(=O)Cc2cc(NC(=O)Nc3ccc(C(F)(F)F)cc3)ccc2O[C@H]1CN(C)Cc1ccc(C(F)(F)F)cc1`, “active”; for `C[C@@H]1CCCCO[C@H](CN(C)Cc2ccc(Cl)c(Cl)c2)[C@@H](C)CN([C@@H](C)CO)C(=O)c2cc(NC(=O)NC3CCCCC3)ccc2O1`, “active”.
Consider `C[C@@H]1CCCCO[C@@H](CN(C)Cc2ccncc2)[C@H](C)CN([C@H](C)CO)C(=O)c2cc(NC(=O)Cc3ccccc3)ccc2O1`, for which the cytotoxicity call was “inactive”.
As to `C[C@H](CO)N1C[C@H](C)[C@H](CN(C)C(=O)c2ccc(N3CCN(C)CC3)cc2)OCc2cn(nn2)CCCC1=O`, the cytotoxicity call was “inactive”.
As to `C[C@@H]1CN([C@H](C)CO)C(=O)c2ccccc2-c2ccccc2CO[C@@H]1CN(C)Cc1ccc(Cl)c(Cl)c1`, the cytotoxicity call was “inactive”.
Then `C[C@H](CO)N1C[C@H](C)[C@@H](CN(C)C(=O)Nc2ccc(C(F)(F)F)cc2)Oc2ccc(NC(=O)Nc3ccc(C(F)(F)F)cc3)cc2CC1=O`, with “inactive”.
Then `C[C@@H]1CN([C@H](C)CO)C(=O)Cc2cc(NC(=O)Cc3ccccc3)ccc2O[C@H]1CN(C)S(=O)(=O)c1cccs1`, with “inactive”.
With `O=C1OCC=C[C@H]2O[C@@]34C=CCN(Cn5nnc6ccccc65)C(=O)[C@H]3N(CCO)C(=O)[C@@H]4[C@@H]12`, the cytotoxicity call is “inactive”.
For `CC(C)NC(=O)N(C)C[C@H]1OCCCC[C@H](C)Oc2ccc(NC(=O)Nc3ccc(C(F)(F)F)cc3)cc2C(=O)N([C@H](C)CO)C[C@@H]1C` the value was “inactive”.
Take `Cc1nc2cc(C)c(C)cc2s1`: the cytotoxicity call is “inactive”.
For `Cc1noc(C)c1NC(=O)Nc1cccc2c1O[C@H](CN(C)Cc1ccc(Oc3ccccc3)cc1)[C@@H](C)CN([C@@H](C)CO)C2=O` the value was “inactive”; for `CN1CCN(C)C2(CCN(C(=O)c3ccn[nH]3)CC2)C1=O`, “inactive”.
Turning to `C[C@H]1CCCCO[C@@H](CN(C)Cc2ccncc2)[C@@H](C)CN([C@@H](C)CO)C(=O)c2cc(NC(=O)C3CCCCC3)ccc2O1`, the cytotoxicity call is “inactive”.
Consider `C[C@@H]1CCCCO[C@@H](CN(C)Cc2ccccc2)[C@@H](C)CN([C@@H](C)CO)C(=O)c2cc(NC(=O)Nc3ccc(C(F)(F)F)cc3)ccc2O1`, for which the cytotoxicity call is “active”.
For `C[C@@H]1CN([C@H](C)CO)C(=O)Cc2cc(NC(=O)c3ccncc3)ccc2O[C@@H]1CN(C)Cc1ccc(-c2ccccc2)cc1` the value was “active”; for `C[C@H]1CN([C@@H](C)CO)C(=O)c2cccc(NC(=O)Nc3ccc(F)cc3)c2O[C@H]1CN(C)Cc1ccc(-c2ccccc2)cc1`, “inactive”.
On to `C=C(C)C1CCC2(CO)CCC3(C)C(CCC4C5(C)CCC(O)C(C)(C)C5CCC43C)C12` (stereo not given), for which the cytotoxicity call was “active”.
Then `C/C=C(/C)C(=O)O[C@@H]1[C@H](OC(C)=O)[C@]2(CO)[C@H](O)C[C@]3(C)C(=CC[C@H]4[C@@]5(C)CC[C@H](O[C@@H]6O[C@H](C(=O)O)[C@@H](O[C@@H]7O[C@H](CO)[C@@H](O)[C@H](O)[C@H]7O)[C@H](O)[C@H]6O[C@@H]6O[C@H](CO)[C@@H](O)[C@H](O)[C@H]6O)[C@](C)(CO)[C@@H]5CC[C@]43C)[C@@H]2CC1(C)C`, with “inactive”.
For the molecule `C[C@H]1CN([C@@H](C)CO)C(=O)c2cccc(NC(=O)Nc3ccccc3)c2O[C@H]1CN(C)Cc1ccc(C(F)(F)F)cc1`, the cytotoxicity call is “inactive”.
Turning to `C[C@@H]1CN([C@@H](C)CO)C(=O)c2cc(NS(=O)(=O)c3cn(C)cn3)ccc2O[C@@H](C)CCCCO[C@H]1CN(C)C(=O)Nc1cccc2ccccc12`, the cytotoxicity call was “active”.
For `COc1ccc(CN(C)C[C@@H]2OCCCC[C@@H](C)Oc3ccc(NS(=O)(=O)c4ccc(OC)cc4)cc3C(=O)N([C@H](C)CO)C[C@@H]2C)cc1` the value was “inactive”; for `C[N+](C)(C)CCCCCC[N+](C)(C)C.[Br-].[Br-]`, “inactive”.
`C[C@@H]1CN([C@@H](C)CO)C(=O)c2cc(NS(C)(=O)=O)ccc2O[C@@H]1CN(C)C(=O)Nc1ccc(C(F)(F)F)cc1`: the cytotoxicity call was “inactive”.
As for `COc1ccc2c3c([nH]c2c1)[C@@H](CO)N(C[C@]13CCN(CC1)CC1CCCCC1)C(=O)Nc1cccc(c1)F`, the cytotoxicity call was “active”.
In the case of `COc1ccc(CN(C)C[C@H]2Oc3ccc(NC(=O)Nc4ccc(C(F)(F)F)cc4)cc3C(=O)N([C@@H](C)CO)C[C@@H]2C)cc1`, the cytotoxicity call is “active”.
As to `COCC(=O)Nc1ccc2c(c1)OC[C@@H](C)N(C(=O)Cc1ccccn1)C[C@@H](C)[C@H](OC)CN(C)C2=O`, the cytotoxicity call was “inactive”.
For `Oc1cc(O)c2c(c1)OC(c1cc(O)c(O)c(O)c1)C(O)C2c1c(O)cc(O)c2c1OC(c1cc(O)c(O)c(O)c1)C(O)C2c1c(O)cc(O)c2c1OC(c1cc(O)c(O)c(O)c1)C(O)C2` (stereo not given) the value was “inactive”.
In the case of `O=C(C[C@@H]1CC[C@@H]2[C@H](COC[C@H](O)CN2S(=O)(=O)c2ccccc2)O1)N[C@@H]1CCN(Cc2ccccc2)C1`, the cytotoxicity call was “inactive”.
Then `COc1cccc(NC(=O)C[C@H]2CC[C@H]3[C@H](COc4ccc(NC(=O)C5CCOCC5)cc4C(=O)N3C)O2)c1`, with “inactive”; and `C[C@@H]1CN([C@H](C)CO)C(=O)Cc2cc(NC(=O)Cc3cn(C)c4ccccc34)ccc2O[C@H]1CN(C)Cc1ccc(C(F)(F)F)cc1`, with “inactive”.
For `C[C@@H]1CN([C@H](C)CO)S(=O)(=O)c2ccc(-c3cccnc3)cc2O[C@H]1CN(C)C(=O)NC1CCCC1` the value was “inactive”.
For `CCNC(=O)C[C@@H]1C=C[C@H](NC(=O)C2CCOCC2)[C@@H](CO)O1` the value was “inactive”.
`COc1ccc(S(=O)(=O)N(C)C[C@H]2Oc3ccc(NC(=O)Nc4cccc5ccccc45)cc3C(=O)N([C@H](C)CO)C[C@H]2C)cc1`: the cytotoxicity call was “inactive”.
Then `Cc1noc(C)c1S(=O)(=O)Nc1cccc2c1O[C@@H](CN(C)C(=O)Nc1ccc3c(c1)OCO3)[C@@H](C)CN([C@@H](C)CO)C2=O`, with “inactive”; and `C[C@@H]1CN([C@@H](C)CO)C(=O)c2cccc(NC(=O)Nc3ccc(C(F)(F)F)cc3)c2O[C@H]1CN(C)C(=O)Nc1ccc2c(c1)OCO2`, with “inactive”; and `C[C@H](CO)N1C[C@H](C)[C@H](CN(C)C(=O)Nc2ccc(F)cc2)OCCCC[C@H](C)Oc2ccc(NC(=O)Nc3ccc4c(c3)OCO4)cc2C1=O`, with “inactive”.
On to `Cc1ccc(S(=O)(=O)Nc2ccc3c(c2)C(=O)N([C@@H](C)CO)C[C@H](C)[C@H](CN(C)C(=O)Nc2ccccc2)OCCCC[C@H](C)O3)cc1`, for which the cytotoxicity call is “inactive”.
For `C[C@H](CO)N1C[C@H](C)[C@H](CN(C)Cc2ccc3c(c2)OCO3)Oc2ccc(NC(=O)Nc3ccc(C(F)(F)F)cc3)cc2CC1=O` the value was “inactive”.
With `COc1ccc(S(=O)(=O)N(C)C[C@@H]2Oc3ccc(NS(=O)(=O)c4cccs4)cc3C(=O)N([C@@H](C)CO)C[C@H]2C)cc1`, the cytotoxicity call is “inactive”.

Values taken from the antibiotic and cytotoxicity screens of Wong et al. (2023).
